Experimental data taken from the supplement of paper PMC11732987, “Enantioselective OTUD7B fragment discovery through chemoproteomics screening and high-throughput optimisation” (Communications Chemistry, 2025).

Assays:
Assay in all cases: log2 ratio of Biotin-Ahx-Ub-VS probe labelling (fragment/DMSO); higher = less target engagement (more negative = stronger competition), active = hit call of the paper (q ≤ 0.05, log2 ratio ≤ -1)
Settings in all cases: compound concentration: 200 uM; treatment time: 3 h
USP34 = USP34 (UniProt Q70CQ2)
USP34, sequence (Q70CQ2 whole entry, the tested form may be a part): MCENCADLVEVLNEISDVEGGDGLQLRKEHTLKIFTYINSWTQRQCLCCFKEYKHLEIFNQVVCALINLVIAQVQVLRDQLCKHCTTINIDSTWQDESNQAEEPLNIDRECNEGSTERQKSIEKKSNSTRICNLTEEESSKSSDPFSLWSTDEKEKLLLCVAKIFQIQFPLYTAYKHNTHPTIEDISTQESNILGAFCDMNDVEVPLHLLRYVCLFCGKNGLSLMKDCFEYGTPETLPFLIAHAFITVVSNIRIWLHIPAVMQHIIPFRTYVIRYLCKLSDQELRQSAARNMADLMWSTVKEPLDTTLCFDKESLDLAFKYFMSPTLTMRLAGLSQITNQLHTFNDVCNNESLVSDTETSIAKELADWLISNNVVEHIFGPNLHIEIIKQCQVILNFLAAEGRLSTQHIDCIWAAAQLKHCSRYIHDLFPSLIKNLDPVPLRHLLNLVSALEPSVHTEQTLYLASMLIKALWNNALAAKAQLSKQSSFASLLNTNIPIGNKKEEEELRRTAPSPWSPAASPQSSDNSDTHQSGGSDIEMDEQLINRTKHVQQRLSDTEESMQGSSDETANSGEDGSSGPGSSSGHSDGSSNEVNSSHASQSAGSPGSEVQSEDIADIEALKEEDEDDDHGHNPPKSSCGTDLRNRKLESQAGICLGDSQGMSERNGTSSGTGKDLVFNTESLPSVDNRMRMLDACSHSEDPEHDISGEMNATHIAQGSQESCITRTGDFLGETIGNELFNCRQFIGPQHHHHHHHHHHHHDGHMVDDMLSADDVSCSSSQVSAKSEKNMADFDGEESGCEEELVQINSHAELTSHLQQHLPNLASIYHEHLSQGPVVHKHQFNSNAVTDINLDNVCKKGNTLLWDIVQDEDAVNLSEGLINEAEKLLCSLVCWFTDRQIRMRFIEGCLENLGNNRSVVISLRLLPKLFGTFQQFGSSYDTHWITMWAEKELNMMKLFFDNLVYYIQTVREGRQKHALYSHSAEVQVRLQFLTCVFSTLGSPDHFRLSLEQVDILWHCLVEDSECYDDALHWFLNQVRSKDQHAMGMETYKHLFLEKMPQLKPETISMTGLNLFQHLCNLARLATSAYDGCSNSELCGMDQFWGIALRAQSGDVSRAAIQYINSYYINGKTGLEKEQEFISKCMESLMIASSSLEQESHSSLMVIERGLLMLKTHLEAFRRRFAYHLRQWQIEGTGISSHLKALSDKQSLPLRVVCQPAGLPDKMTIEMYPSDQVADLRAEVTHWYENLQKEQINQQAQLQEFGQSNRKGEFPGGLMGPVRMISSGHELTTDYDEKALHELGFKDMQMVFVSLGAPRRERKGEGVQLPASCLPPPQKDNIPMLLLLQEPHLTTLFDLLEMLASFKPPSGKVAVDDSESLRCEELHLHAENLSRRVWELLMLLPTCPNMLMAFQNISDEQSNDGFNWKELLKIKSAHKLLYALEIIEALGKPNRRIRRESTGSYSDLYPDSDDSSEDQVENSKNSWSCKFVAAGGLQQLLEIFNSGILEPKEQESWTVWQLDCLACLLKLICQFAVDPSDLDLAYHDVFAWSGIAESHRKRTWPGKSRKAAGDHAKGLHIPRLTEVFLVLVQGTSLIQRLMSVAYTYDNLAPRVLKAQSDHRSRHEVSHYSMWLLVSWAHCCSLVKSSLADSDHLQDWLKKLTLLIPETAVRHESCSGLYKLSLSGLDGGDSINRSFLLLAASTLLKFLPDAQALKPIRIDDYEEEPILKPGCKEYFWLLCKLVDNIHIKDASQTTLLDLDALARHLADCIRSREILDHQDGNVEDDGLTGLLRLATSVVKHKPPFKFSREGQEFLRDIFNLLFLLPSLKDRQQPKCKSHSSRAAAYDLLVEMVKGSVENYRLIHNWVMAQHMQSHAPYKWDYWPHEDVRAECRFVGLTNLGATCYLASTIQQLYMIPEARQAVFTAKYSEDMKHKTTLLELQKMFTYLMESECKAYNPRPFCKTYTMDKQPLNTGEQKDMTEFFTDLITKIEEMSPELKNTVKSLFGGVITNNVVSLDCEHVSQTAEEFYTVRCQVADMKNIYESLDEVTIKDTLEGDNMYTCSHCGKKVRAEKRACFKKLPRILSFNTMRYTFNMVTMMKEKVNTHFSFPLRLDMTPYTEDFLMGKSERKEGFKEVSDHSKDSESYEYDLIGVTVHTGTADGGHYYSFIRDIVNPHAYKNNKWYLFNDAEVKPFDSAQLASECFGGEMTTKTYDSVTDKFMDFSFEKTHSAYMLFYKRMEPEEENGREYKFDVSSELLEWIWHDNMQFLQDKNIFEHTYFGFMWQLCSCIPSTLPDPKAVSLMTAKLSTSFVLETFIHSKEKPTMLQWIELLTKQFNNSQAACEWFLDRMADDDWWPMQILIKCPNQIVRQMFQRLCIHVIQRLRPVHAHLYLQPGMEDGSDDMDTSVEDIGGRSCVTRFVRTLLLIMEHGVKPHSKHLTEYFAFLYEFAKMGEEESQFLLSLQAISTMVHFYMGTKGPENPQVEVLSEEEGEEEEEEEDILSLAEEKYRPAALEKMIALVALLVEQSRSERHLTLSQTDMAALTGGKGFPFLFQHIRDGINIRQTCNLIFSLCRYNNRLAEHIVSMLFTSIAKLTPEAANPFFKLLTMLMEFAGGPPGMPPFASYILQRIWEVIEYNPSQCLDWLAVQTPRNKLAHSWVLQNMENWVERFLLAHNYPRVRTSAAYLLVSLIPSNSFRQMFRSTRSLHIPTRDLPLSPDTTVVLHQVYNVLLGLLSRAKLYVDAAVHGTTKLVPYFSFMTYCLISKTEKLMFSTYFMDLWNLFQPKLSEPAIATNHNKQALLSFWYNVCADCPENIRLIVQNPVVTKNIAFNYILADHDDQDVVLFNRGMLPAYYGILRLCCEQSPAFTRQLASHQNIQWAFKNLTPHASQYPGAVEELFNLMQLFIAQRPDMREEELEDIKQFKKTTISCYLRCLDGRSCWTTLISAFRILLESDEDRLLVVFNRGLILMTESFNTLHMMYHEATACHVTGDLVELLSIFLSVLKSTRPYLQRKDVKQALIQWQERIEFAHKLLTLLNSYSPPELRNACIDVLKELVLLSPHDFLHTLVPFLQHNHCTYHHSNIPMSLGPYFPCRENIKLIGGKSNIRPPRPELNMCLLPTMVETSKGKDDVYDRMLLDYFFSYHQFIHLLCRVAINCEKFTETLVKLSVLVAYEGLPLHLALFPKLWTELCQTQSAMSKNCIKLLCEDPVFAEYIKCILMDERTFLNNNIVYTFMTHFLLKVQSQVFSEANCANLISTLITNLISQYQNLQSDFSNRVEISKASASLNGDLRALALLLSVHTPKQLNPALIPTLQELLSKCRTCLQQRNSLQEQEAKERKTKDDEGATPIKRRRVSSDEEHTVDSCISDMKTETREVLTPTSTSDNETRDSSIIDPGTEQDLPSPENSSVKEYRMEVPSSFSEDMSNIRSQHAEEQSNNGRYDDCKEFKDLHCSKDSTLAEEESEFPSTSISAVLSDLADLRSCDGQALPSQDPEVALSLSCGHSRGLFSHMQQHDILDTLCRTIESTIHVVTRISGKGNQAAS
Outline: (§1)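 HEK293T lysate in Tris/CHAPS/IGEPAL buffer with protease inhibitors (495 µg per sample) was given fragment at 200 µM or vehicle for 3 h, in triplicate. It then received Biotin-Ahx-Ub-VS at 0.5 µM final for 1 h. Labelled DUBs were NeutrAvidin-enriched, digested with LysC and trypsin, and run by diaPASEF LC-MS/MS. Values are average log2 fragment/vehicle ratios by unpaired t-test on global-median-normalised Spectronaut quantities of proteins with ≥2 unique peptides.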

USP36 = molecular target: T1, USP36 (UniProt Q9P275)
T1 sequence (whole entry): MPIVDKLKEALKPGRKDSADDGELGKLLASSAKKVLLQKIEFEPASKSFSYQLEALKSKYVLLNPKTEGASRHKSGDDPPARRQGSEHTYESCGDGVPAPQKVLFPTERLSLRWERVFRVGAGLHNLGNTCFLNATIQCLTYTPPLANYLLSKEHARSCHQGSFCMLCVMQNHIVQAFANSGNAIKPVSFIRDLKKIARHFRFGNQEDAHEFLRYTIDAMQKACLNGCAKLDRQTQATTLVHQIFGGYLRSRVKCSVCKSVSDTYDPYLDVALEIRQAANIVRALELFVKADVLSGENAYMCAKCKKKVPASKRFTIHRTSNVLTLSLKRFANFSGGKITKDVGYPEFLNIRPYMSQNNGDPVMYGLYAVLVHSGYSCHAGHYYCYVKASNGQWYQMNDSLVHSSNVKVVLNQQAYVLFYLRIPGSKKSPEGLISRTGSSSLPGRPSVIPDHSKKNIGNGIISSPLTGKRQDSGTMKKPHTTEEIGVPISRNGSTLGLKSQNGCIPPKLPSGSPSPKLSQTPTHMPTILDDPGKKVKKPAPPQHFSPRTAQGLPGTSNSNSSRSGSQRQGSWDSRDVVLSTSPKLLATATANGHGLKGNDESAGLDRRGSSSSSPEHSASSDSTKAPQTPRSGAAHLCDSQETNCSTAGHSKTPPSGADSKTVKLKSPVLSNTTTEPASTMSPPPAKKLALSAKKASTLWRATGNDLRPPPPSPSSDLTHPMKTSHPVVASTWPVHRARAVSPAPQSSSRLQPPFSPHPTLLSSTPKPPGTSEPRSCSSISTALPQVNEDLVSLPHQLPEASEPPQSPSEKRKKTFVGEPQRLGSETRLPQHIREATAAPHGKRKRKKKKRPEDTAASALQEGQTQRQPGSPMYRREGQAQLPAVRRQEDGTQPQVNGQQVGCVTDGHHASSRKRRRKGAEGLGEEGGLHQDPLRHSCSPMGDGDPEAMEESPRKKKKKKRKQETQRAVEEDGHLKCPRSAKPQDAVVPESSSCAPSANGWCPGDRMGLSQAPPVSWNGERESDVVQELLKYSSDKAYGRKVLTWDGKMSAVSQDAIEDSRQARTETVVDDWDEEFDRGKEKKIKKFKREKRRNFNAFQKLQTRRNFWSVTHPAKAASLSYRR
Outline: as §1

USP38 = molecular target: T2, USP38 (UniProt Q8NB14)
T2 sequence (whole entry): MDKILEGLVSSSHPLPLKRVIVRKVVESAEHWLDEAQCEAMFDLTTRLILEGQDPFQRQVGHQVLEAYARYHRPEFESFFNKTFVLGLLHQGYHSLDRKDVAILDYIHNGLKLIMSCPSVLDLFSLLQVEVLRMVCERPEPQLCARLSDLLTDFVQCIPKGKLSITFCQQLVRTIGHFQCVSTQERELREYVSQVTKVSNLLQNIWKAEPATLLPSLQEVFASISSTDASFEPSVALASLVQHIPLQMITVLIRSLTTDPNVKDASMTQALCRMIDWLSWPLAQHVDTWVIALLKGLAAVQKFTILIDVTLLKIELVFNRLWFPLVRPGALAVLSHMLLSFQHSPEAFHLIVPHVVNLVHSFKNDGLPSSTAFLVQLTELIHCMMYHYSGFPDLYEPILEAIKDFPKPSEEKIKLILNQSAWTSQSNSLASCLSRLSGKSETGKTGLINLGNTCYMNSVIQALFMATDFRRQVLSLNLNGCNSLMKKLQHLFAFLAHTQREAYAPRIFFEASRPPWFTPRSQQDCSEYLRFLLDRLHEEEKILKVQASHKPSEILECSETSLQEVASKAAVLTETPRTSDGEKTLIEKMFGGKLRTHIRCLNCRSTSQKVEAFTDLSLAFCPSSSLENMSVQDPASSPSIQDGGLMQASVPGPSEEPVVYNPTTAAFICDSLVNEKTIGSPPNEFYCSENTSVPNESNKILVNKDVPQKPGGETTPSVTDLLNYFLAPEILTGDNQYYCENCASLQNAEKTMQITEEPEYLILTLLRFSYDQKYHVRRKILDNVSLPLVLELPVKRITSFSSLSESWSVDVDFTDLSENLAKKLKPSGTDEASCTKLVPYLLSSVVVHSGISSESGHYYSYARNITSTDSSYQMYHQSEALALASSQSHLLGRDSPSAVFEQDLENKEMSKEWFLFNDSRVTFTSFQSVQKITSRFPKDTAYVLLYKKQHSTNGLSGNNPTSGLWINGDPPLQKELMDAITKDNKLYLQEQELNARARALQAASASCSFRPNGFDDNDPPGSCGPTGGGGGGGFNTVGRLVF
Outline: as §1

USP39 = molecular target: T3, USP39 (UniProt Q53GS9)
T3 sequence (whole entry): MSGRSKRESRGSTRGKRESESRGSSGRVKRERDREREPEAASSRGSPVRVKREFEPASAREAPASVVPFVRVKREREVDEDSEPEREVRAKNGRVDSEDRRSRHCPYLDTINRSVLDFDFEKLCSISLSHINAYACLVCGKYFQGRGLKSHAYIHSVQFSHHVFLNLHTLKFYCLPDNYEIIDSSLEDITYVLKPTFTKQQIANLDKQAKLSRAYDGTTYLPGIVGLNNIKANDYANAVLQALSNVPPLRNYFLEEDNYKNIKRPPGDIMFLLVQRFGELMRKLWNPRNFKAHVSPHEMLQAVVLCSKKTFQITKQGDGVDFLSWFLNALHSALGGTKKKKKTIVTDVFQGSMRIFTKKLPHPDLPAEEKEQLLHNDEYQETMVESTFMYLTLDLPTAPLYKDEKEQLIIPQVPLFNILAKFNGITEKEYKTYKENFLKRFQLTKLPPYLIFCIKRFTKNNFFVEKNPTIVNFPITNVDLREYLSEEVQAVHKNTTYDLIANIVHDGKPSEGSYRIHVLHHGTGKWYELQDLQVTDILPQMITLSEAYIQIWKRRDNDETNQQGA
Outline: as §1

USP4 = molecular target: T4, USP4 (UniProt Q13107)
T4 sequence (whole entry): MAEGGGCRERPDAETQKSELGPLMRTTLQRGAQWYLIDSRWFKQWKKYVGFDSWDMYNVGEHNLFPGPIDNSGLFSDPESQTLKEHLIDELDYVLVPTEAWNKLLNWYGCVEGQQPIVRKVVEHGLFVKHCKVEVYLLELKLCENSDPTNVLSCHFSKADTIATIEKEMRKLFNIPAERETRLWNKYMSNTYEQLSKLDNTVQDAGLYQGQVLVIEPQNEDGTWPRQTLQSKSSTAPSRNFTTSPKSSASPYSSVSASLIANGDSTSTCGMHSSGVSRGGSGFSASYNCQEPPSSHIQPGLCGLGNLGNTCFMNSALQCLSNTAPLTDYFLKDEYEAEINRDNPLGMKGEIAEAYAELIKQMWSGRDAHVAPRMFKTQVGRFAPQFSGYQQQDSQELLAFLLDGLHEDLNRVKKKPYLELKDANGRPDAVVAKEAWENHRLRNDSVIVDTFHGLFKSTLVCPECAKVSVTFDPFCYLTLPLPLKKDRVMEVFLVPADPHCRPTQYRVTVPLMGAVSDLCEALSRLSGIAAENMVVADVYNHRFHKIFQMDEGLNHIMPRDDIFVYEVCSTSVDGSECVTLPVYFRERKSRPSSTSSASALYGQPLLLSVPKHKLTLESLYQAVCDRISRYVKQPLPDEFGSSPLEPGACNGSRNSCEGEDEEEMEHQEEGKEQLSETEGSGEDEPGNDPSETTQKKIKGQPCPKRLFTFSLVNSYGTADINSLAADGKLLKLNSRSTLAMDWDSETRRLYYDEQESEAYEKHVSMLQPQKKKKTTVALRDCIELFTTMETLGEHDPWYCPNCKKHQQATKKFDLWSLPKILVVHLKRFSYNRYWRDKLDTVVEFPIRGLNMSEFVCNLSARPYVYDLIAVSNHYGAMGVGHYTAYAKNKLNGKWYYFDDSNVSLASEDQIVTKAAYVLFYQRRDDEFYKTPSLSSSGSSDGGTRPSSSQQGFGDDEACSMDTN
Outline: as §1

Measured: log2 ratio of Biotin-Ahx-Ub-VS probe labelling

Cc1ccc(CC(NC(=O)CCl)c2ccccn2)cc1.Cl (stereo not given)
inactive: USP34 -0.162 | USP36 0.13 | USP38 -0.114 | USP39 -0.181 | USP4 0.169
